# Where “and” joins values, the source holds several entries; their conditions need not be identical. Equal entries are not always repeated. Records with an inconclusive call do not appear. Entries that show only a call come without a potency. Calls of active or inactive are those of the source. Unless noted, calls follow the shape of the dose curve; as a rule, active = well fitted curve in the direction sought with a large enough effect; inconclusive = small, poorly fitted or top-dose-only effect, or another doubt; inactive = no such curve, though single readings can be large; an effect the other way counts as inactive or inconclusive.
# Legend:
# [1] = target: Cytochrome P450 3A4 (Homo sapiens) (UniProt P08684); assay: qHTS Assay for Activators of Cytochrome P450 3A4 (AID 885); also: nearly all actives have a fitted effect of over 65% in size
# Sequence of Cytochrome P450 3A4 (Homo sapiens) (P08684 whole entry, looked up): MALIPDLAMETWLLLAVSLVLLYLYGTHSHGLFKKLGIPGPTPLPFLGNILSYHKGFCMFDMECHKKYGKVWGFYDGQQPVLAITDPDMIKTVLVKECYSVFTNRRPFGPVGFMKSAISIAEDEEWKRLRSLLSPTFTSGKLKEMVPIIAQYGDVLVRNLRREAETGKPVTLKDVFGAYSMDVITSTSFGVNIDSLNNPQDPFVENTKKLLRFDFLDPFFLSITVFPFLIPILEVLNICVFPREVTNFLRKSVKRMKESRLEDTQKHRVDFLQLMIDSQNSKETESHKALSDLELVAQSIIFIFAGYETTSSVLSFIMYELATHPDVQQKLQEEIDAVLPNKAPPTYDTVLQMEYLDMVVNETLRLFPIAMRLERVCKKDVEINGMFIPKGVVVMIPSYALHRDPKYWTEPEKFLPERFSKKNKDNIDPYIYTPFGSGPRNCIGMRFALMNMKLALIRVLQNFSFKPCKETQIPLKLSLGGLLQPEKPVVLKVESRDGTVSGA
# In short: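 Steps: enzyme/substrate mix dispensed; compound added, 10 min RT; NADPH regeneration solution added, 60 min RT; luciferin detection buffer stops reaction; 20 min later luminescence measured.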
# [2] = target: ATP-dependent 6-phosphofructokinase (Trypanosoma brucei brucei) (UniProt O15648); assay: qHTS Assay to Find Inhibitors of T. brucei phosphofructokinase: hit validation (AID 492961)
# Sequence of ATP-dependent 6-phosphofructokinase (Trypanosoma brucei brucei) (O15648 whole entry, looked up): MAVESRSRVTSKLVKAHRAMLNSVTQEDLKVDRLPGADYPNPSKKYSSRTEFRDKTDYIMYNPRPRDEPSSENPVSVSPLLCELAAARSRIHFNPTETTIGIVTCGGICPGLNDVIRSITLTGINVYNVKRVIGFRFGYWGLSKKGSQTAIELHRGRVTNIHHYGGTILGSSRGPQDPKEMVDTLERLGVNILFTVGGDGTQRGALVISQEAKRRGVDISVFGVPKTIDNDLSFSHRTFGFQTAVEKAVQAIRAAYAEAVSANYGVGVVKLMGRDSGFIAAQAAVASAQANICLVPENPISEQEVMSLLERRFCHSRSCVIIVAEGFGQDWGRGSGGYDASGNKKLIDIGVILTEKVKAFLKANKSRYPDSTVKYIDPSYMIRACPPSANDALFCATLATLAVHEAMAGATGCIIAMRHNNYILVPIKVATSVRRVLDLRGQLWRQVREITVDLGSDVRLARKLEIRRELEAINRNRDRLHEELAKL
# In short: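 Luminescence from ADP-Glo reports ADP generated as T. brucei PFK (1.25 nM) phosphorylates 0.5 mM fructose-6-phosphate using 0.1 mM ATP. Reactions ran 45 min at room temperature, pH 8.0.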
# [3] = target: Ubiquitin carboxyl-terminal hydrolase 1 (Homo sapiens) (UniProt O94782); assay: Inhibitors of USP1/UAF1: Pilot qHTS (AID 504865); also: potency is read from the fitted curve at half-maximal effect; nearly all actives have a fitted effect of over 35% in size
# Sequence of Ubiquitin carboxyl-terminal hydrolase 1 (Homo sapiens) (O94782 whole entry, looked up): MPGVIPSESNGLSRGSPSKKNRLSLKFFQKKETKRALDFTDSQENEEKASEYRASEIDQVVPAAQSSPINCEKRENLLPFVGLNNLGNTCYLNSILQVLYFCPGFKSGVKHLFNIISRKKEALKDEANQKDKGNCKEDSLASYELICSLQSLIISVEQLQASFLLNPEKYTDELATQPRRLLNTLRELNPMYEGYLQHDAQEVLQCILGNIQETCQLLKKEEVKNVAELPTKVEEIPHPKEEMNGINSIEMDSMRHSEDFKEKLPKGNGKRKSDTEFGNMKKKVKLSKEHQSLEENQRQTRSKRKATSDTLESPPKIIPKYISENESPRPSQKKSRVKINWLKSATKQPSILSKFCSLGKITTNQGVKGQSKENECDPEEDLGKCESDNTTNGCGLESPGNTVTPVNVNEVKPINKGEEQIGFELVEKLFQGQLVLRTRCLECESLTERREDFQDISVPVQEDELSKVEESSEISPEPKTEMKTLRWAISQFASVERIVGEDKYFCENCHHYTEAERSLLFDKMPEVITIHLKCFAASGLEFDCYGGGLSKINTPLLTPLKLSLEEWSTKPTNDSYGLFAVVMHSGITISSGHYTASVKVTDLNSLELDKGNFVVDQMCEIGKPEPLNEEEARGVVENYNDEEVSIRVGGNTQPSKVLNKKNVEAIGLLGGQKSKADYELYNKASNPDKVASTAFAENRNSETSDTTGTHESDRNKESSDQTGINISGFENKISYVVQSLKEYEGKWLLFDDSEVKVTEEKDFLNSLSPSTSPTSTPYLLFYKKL
# In short: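 Enzyme-free wells gave the negative control, while test wells held 1nM USP1/UAF1 preincubated with compound for 15 min at room temperature. Ub-Rho at 150nM final started the reaction, and fluorescence at 480/540 nm was recorded kinetically.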
# [4] = S16 Schwann cell viability assay (CellTiter-Glo assay) (AID 624031);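 also: native untransfected S16 rat Schwann cells; cellular ATP luminescence as a viability measure; nearly all actives have a fitted effect of over 70% in size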
# In short: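 Rat S16 Schwann cells without reporter constructs received compound or DMSO for 24 h at 37 °C under 5% CO2. Cellular ATP was then quantified by CellTiter-Glo luminescence, with vehicle wells defined as 0% activity and cell-free wells as reference.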
# [5] = S16 Schwann cell PMP22 intronic element beta-lactamase assay (AID 624044; calls by dose curve; also: nearly all actives have a fitted effect of over 15% in size)
# In short: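 Rat S16 Schwann cells with beta-Lac driven by a PMP22 intronic element, compound-treated 24 h at 37 °C. LiveBLAzer FRET B/G read: 460 nm normalized to potassium clavulanate vs DMSO; 535 nm FRET as viability; concentration-effect curves classified.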
# [6] = Primary qHTS for small molecule stabilizers of the endoplasmic reticulum resident proteome: Secreted ER Calcium Modulated Protein (SERCaMP) assay (AID 1508630)
# In short: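 GLuc-SERCaMP-expressing SH-SY5Y cells, pretreated 16 h with compound, are challenged with thapsigargin to empty ER calcium stores; after 4 h, coelenterazine is added directly to the medium and luminescence is imaged.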
# ATS189 = assay: qHTS profiling for inhibitors of Plasmodium falciparum proliferation (AID 504749); also: nearly all actives have a fitted effect of over 60% in size; also: potency is read from the fitted curve at half-maximal effect; conditions: P. falciparum in erythrocytes, SYBR Green DNA, 72 h; series mostly up to 12.8 µM
# In short: (§1)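 Readout was DNA-dye fluorescence from lysed cultures, ex 485/em 535 nm. Parasitized red cells had grown 72 h with compound; data scaled between 0.29 uM artemisinin and DMSO wells and corrected using vehicle-only plates.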
# ATS95 = assay: as above; conditions: P. falciparum in erythrocytes, SYBR Green DNA, 72 h; series mostly up to 12.8 µM
# In short: as §1
# CP185 = assay: as above; conditions: P. falciparum in erythrocytes, SYBR Green DNA, 72 h; series mostly up to 12.8 µM
# In short: as §1
# CP201 = assay: as above; conditions: P. falciparum in erythrocytes, SYBR Green DNA, 72 h; series mostly up to 12.8 µM
# In short: as §1
# CP211 = assay: as above; conditions: P. falciparum in erythrocytes, SYBR Green DNA, 72 h; series mostly up to 12.8 µM
# In short: as §1
# CP238 = assay: as above; conditions: P. falciparum in erythrocytes, SYBR Green DNA, 72 h; series mostly up to 12.8 µM
# In short: as §1
# CP256 = assay: as above; conditions: P. falciparum in erythrocytes, SYBR Green DNA, 72 h; series mostly up to 12.8 µM
# In short: as §1
# CP262 = assay: as above; conditions: P. falciparum in erythrocytes, SYBR Green DNA, 72 h; series mostly up to 12.8 µM
# In short: as §1
# CP266 = assay: as above; conditions: P. falciparum in erythrocytes, SYBR Green DNA, 72 h; series mostly up to 28.7 µM
# In short: as §1
# CP297 = assay: as above; conditions: P. falciparum in erythrocytes, SYBR Green DNA, 72 h; series mostly up to 12.8 µM
# In short: as §1
# CP305 = assay: as above; conditions: P. falciparum in erythrocytes, SYBR Green DNA, 72 h; series mostly up to 12.8 µM
# In short: as §1
# CP325 = assay: as above; conditions: P. falciparum in erythrocytes, SYBR Green DNA, 72 h; series mostly up to 12.8 µM
# In short: as §1
# CP335 = assay: as above; conditions: P. falciparum in erythrocytes, SYBR Green DNA, 72 h; series mostly up to 12.8 µM
# In short: as §1
# DFO2036 = assay: as above; conditions: P. falciparum in erythrocytes, SYBR Green DNA, 72 h; series mostly up to 12.8 µM
# In short: as §1
# DIV17 = assay: as above; conditions: P. falciparum in erythrocytes, SYBR Green DNA, 72 h; series mostly up to 12.8 µM
# In short: as §1
# ECU = assay: as above; conditions: P. falciparum in erythrocytes, SYBR Green DNA, 72 h; series mostly up to 12.8 µM
# In short: as §1
# FAB9 = assay: as above; conditions: P. falciparum in erythrocytes, SYBR Green DNA, 72 h; series mostly up to 12.8 µM
# In short: as §1
# HB3 = assay: as above; conditions: P. falciparum in erythrocytes, SYBR Green DNA, 72 h; series mostly up to 12.8 µM
# In short: as §1
# ICS = assay: as above; conditions: P. falciparum in erythrocytes, SYBR Green DNA, 72 h; series mostly up to 12.8 µM
# In short: as §1
# JCK = assay: as above; conditions: P. falciparum in erythrocytes, SYBR Green DNA, 72 h; series mostly up to 12.8 µM
# In short: as §1
# PC15 = assay: as above; conditions: P. falciparum in erythrocytes, SYBR Green DNA, 72 h; series mostly up to 12.8 µM
# In short: as §1
# PC26 = assay: as above; conditions: P. falciparum in erythrocytes, SYBR Green DNA, 72 h; series mostly up to 12.8 µM
# In short: as §1
# PC49 = assay: as above; conditions: P. falciparum in erythrocytes, SYBR Green DNA, 72 h; series mostly up to 12.8 µM
# In short: as §1
# SC27B = assay: as above; conditions: P. falciparum in erythrocytes, SYBR Green DNA, 72 h; series mostly up to 12.8 µM
# In short: as §1
# TAB109 = assay: as above; conditions: P. falciparum in erythrocytes, SYBR Green DNA, 72 h; series mostly up to 12.8 µM
# In short: as §1
# TAB113 = assay: as above; conditions: P. falciparum in erythrocytes, SYBR Green DNA, 72 h; series mostly up to 12.8 µM
# In short: as §1
# W2 = assay: as above; conditions: P. falciparum in erythrocytes, SYBR Green DNA, 72 h; series mostly up to 12.8 µM
# In short: as §1
smiles,measurement,setting,value
COc1cc(/C=C/C(=O)/C=C(O)/C=C/c2ccc(O)c(OC)c2)ccc1O,Potency,[1],inactive
same,outcome,[2],inactive
same,Potency,[3],12.6 µM (active) and 31.6 µM (active)
same,Potency,[4],inactive
same,outcome,[5],inactive
same,outcome,[6],inactive
same,Potency,ATS189,inactive
same,Potency,ATS95,inactive
same,Potency,CP185,inactive
same,Potency,CP201,inactive
same,Potency,CP211,inactive
same,Potency,CP238,inactive
same,Potency,CP256,inactive
same,Potency,CP262,inactive
same,Potency,CP266,inactive
same,Potency,CP297,15.1 µM (active)
same,Potency,CP305,inactive
same,Potency,CP325,inactive
same,Potency,CP335,inactive
same,Potency,DFO2036,inactive
same,Potency,DIV17,12 µM (active)
same,Potency,ECU,inactive
same,Potency,FAB9,inactive
same,Potency,HB3,inactive
same,Potency,ICS,10 µM (active)
same,Potency,JCK,inactive
same,Potency,PC15,inactive
same,Potency,PC26,12 µM (active)
same,Potency,PC49,inactive
same,Potency,SC27B,inactive
same,Potency,TAB109,inactive
same,Potency,TAB113,inactive
same,Potency,W2,15.1 µM (active)

# Source: PubChem BioAssay (NCATS)
